A number with no mark means an inactive call. Results filed as inconclusive are left out. Entries that show only a call come without a potency. Calls of active or inactive are those of the source. Unless noted, calls come from the whole dose curve; as a rule, active = well fitted curve in the direction sought with a large enough effect in the repeat runs; inconclusive = weak or mixed curves; inactive = no such curve, though single readings can be large; an effect the other way counts as inactive or inconclusive.
What was measured:
[1] = qHTS RealTime-Glo MT Cell Viability Assay in HepG2 cells - 32 hour (AID 1224877); note: nearly all actives have a fitted effect of over 55% in size
In short: (§1)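 HepG2 suspension premixed with RealTime-Glo reagents is plated at 600 cells per well and left 5 h at 37 C/5% CO2. Compounds in DMSO then go in, and bioluminescence reflecting viable cell number is recorded over 40 h.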

[2] = A CellTox Green Cytotoxicity Assay to monitor cytotoxicity in HepG2 cells - 24 hour (AID 1224878); note: nearly all actives have a fitted effect of over 45% in size
In short: (§2)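 Fluorescent DNA-binding dye, 600 HepG2 cells/well, 5 h preincubation then compound in DMSO; same plates read at 0–40 h, 37 C.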

[3] = A CellTox Green Cytotoxicity Assay to monitor cytotoxicity in HepG2 cells - 40 hour (AID 1224879); note: nearly all actives have a fitted effect of over 40% in size
In short: as §2

[4] = qHTS RealTime-Glo MT Cell Viability Assay in HEK293 cells - 0 hour (AID 1224880); note: top concentration of the series differs between compounds; nearly all actives have a fitted effect of over 45% in size
In short: (§3)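 Measured as luminescence from the same continuously cultured HEK293 wells at successive time points (0, 8, 16, 24, 32, 40 h) after compound addition. Reagent present from seeding; dosing at 5 h; incubation 37 C.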

[5] = A CellTox Green Cytotoxicity Assay to monitor cytotoxicity in HEK293 cells - 32 hour (AID 1224881); note: nearly all actives have a fitted effect of over 40% in size
In short: (§4)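 Homogeneous no-lysis format: HEK293 cell suspension mixed with CellTox Green reagent, seeded, incubated 5 h at 37 C/5% CO2, then dosed by pintool with compound in DMSO.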

[6] = A CellTox Green Cytotoxicity Assay to monitor cytotoxicity in HepG2 cells - 0 hour (AID 1224882); note: nearly all actives have a fitted effect of over 35% in size
In short: as §2

[7] = A CellTox Green Cytotoxicity Assay to monitor cytotoxicity in HepG2 cells - 32 hour (AID 1224883); note: nearly all actives have a fitted effect of over 50% in size
In short: as §2

[8] = A CellTox Green Cytotoxicity Assay to monitor cytotoxicity in HEK293 cells - 8 hour (AID 1224884); note: nearly all actives have a fitted effect of over 35% in size
In short: as §4

[9] = qHTS RealTime-Glo MT Cell Viability Assay in HepG2 cells - 16 hour (AID 1224885); note: nearly all actives have a fitted effect of over 50% in size
In short: as §1

[10] = qHTS RealTime-Glo MT Cell Viability Assay in HEK293 cells - 8 hour (AID 1224887); note: nearly all actives have a fitted effect of over 50% in size; note: potency is the fitted concentration of half-maximal effect
In short: as §3

[11] = A CellTox Green Cytotoxicity Assay to monitor cytotoxicity in HEK293 cells - 16 hour (AID 1224888); note: nearly all actives have a fitted effect of over 35% in size
In short: as §4

[12] = qHTS RealTime-Glo MT Cell Viability Assay in HepG2 cells - 0 hour (AID 1224889); note: nearly all actives have a fitted effect of over 50% in size
In short: as §1

[13] = qHTS assay to identify small molecule antagonists of the estrogen receptor alpha (ER-alpha) signaling pathway using the BG1 cell line in the presence of 0.1 nM 17-beta-estradiol - cell viability counter screen (AID 1259241); note: nearly all actives have a fitted effect of over 40% in size
In short: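 Live-cell protease activity (CellTiter-Fluor fluorescence, 30 min) was read in the same wells after VM7Luc4E2 cells had been exposed to compounds with 0.1 nM 17beta-estradiol for 22 hr at 37C.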

[14] = biological target: Estrogen receptor (Homo sapiens) (UniProt P03372); assay: qHTS assay to identify small molecule antagonists of the estrogen receptor alpha (ER-alpha) signaling pathway using the BG1 cell line in the presence of 0.1 nM 17-beta-estradiol (AID 1259244); note: nearly all actives have a fitted effect of over 50% in size
In short: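 Seeding of stripped-serum-adapted VM7Luc4E2 cells, 24 h attachment, compound transfer, then 0.1 nM final 17beta-estradiol; after 22 h incubation, ONE-Glo reagent and luminescence reading.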

[15] = qHTS assay to identify small molecule HDAC inhibitors (AID 1259364);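 note: wild-type HCT-116 cells with endogenous class I/II HDAC activity; top concentration of the series differs between compounds; nearly all actives have a fitted effect of over 45% in size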
In short: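 After a 2 hr compound incubation (37C, 5% CO2), HCT-116 cells seeded at 1,500/well the day before received HDAC-Glo reagent; signal read as luminescence after 30 min at room temperature.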

[16] = qHTS assay to identify small molecule HDAC inhibitors - cell viability counter screen (AID 1259365)
In short: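 HCT-116 (wild type), 1,500 cells/well, overnight 37C/5% CO2; compound in DMSO 2hr; CellTiter-Glo 30min RT; luminescence read.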

[17] = qHTS RealTime-Glo MT Cell Viability Assay in HEK293 cells - 24 hour (AID 1224886); note: nearly all actives have a fitted effect of over 50% in size; note: potency is the fitted concentration of half-maximal effect
In short: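 Reads taken at 0, 8, 16, 24, 32 and 40 h from the same wells. HEK293 cells (600/well) carried RealTime-Glo reagents from seeding, with compound added after a 5 h settle at 37 C.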

[18] = A CellTox Green Cytotoxicity Assay to monitor cytotoxicity in HepG2 cells - 8 hour (AID 1224890); note: nearly all actives have a fitted effect of over 45% in size
In short: as §2

[19] = qHTS assay to identify small molecule antagonists of the androgen receptor (AR) signaling pathway using the MDA cell line in the presence of 0.5 nM R1881 - cell viability counter screen (AID 1259242); note: nearly all actives have a fitted effect of over 45% in size
In short: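 Human breast carcinoma MDA-kb2 cells, cultured without CO2, receive compounds alongside 0.5 nM (final) R1881 agonist. After 16 hr at 37C, viability is taken as live-cell protease signal.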

[20] = qHTS assay to identify small molecule phospholipidosis (PLD) inducers (AID 1259344; active = well fitted curve in the direction sought with a large enough effect; an effect the other way counts as inactive or inconclusive)
In short: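 Read-out is LipidTOX Red fluorescence (ex 595/em 615) imaged in HepG2 cells after 24 h compound exposure at 37 C, with Hoechst nuclear counterstain (ex 352/em 461) allowing per-cell normalisation.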

Sequence of Estrogen receptor (Homo sapiens) (P03372 whole entry, looked up): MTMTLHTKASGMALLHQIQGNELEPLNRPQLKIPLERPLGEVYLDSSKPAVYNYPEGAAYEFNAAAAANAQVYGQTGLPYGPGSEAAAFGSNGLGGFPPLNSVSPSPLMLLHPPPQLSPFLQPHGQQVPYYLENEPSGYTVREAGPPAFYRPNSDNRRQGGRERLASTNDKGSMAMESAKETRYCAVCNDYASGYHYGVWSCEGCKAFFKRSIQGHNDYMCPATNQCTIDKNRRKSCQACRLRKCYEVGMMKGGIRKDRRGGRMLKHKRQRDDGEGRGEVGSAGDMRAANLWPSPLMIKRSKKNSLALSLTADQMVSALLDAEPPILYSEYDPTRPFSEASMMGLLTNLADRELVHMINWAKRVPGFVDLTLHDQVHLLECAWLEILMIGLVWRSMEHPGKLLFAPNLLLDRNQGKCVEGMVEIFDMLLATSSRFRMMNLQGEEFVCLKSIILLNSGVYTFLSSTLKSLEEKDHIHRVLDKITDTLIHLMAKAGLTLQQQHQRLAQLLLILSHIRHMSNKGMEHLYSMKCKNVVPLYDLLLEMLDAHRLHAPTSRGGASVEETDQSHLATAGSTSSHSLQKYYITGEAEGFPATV

SMILES	outcome [1]	Potency [2]	Potency [3]	outcome [4]	Potency [5]	Potency [6]	Potency [7]	Potency [8]	outcome [9]	Potency [10]	Potency [11]	Potency [12]	Potency [13]	Potency [14]	Potency [15]	outcome [16]	Potency [17]	Potency [18]	Potency [19]	outcome [20]
CC1=NN(c2ccc(S(=O)(=O)O)cc2)C(=O)C1N=Nc1ccccc1 (stereo not given)	inactive	inactive	inactive	inactive	inactive	inactive	inactive	inactive	inactive	inactive	inactive	inactive	inactive	inactive	inactive	inactive	–	–	–	–
C=C(C)[C@@H]1CC[C@@H](C)C[C@@H]1O	inactive	inactive	inactive	inactive	inactive	inactive	inactive	inactive	inactive	inactive	inactive	inactive	inactive	–	inactive	inactive	inactive	inactive	inactive	–
CC(C)(CO)[C@@H](O)C(=O)NCCCO	inactive	inactive	inactive	inactive	inactive	inactive	inactive	–	inactive	inactive	inactive	–	inactive	inactive	inactive	inactive	inactive	inactive	inactive	inactive
CCNC(=O)/C=C/c1cccc(Br)c1	inactive	inactive	inactive	inactive	inactive	inactive	inactive	inactive	inactive	inactive	inactive	–	inactive	–	–	inactive	inactive	inactive	inactive	inactive
CCCCCCCCCCCCC1CO1 (stereo not given)	inactive	inactive	inactive	inactive	inactive	inactive	inactive	inactive	inactive	inactive	inactive	–	inactive	inactive	inactive	inactive	inactive	inactive	inactive	–
CCCCC(CC)C(=O)OC(C)C (stereo not given)	inactive	inactive	inactive	inactive	inactive	inactive	inactive	inactive	inactive	inactive	inactive	inactive	inactive	–	inactive	inactive	inactive	inactive	inactive	–
CCC(C)(C)C1CCC(=O)CC1	inactive	inactive	inactive	inactive	inactive	inactive	inactive	–	inactive	inactive	inactive	inactive	inactive	inactive	inactive	inactive	inactive	inactive	inactive	–
CCCCCCCC[Si](OCC)(OCC)OCC	inactive	inactive	inactive	inactive	inactive	inactive	inactive	–	inactive	inactive	inactive	inactive	inactive	–	inactive	inactive	inactive	inactive	inactive	–
NC(=O)NC(=O)Cc1ccccc1	inactive	inactive	inactive	inactive	inactive	inactive	inactive	inactive	inactive	inactive	inactive	–	inactive	inactive	inactive	inactive	inactive	inactive	inactive	inactive
Cc1cccc(NC(=S)N(C)C)c1	inactive	inactive	inactive	inactive	inactive	inactive	inactive	inactive	inactive	inactive	inactive	–	inactive	–	inactive	inactive	inactive	inactive	inactive	–
CCCCOC(=O)[C@@H](C)Oc1ccc(Oc2ccc(C(F)(F)F)cn2)cc1	inactive	inactive	inactive	inactive	inactive	inactive	inactive	–	inactive	24.7 µM (active)	inactive	inactive	inactive	inactive	inactive	inactive	31.1 µM (active)	inactive	inactive	–
CN[C@@H]1[C@H](O)[C@H](NC)[C@H]2O[C@@]3(O)C(=O)C[C@@H](C)O[C@H]3O[C@@H]2[C@H]1O	inactive	inactive	inactive	inactive	inactive	inactive	inactive	–	inactive	inactive	inactive	–	inactive	inactive	inactive	inactive	inactive	inactive	inactive	inactive
COc1cc(C=O)ccc1OC(=O)C(C)C	inactive	inactive	inactive	inactive	inactive	inactive	inactive	inactive	inactive	inactive	inactive	inactive	inactive	–	inactive	inactive	inactive	inactive	inactive	–
O=S(=O)(O)CCO	inactive	inactive	inactive	inactive	inactive	inactive	inactive	inactive	inactive	inactive	inactive	inactive	inactive	inactive	inactive	inactive	–	inactive	inactive	–
CCCCC(=O)N(C)C	inactive	inactive	inactive	inactive	inactive	inactive	inactive	–	inactive	inactive	inactive	inactive	inactive	inactive	–	inactive	inactive	inactive	inactive	–

— PubChem BioAssay (Tox21)
